This excerpt belongs to a sample that is enriched for hits.
Lassa entry inh = qHTS for Inhibitors of binding or entry into cells for Lassa Virus; Lassa virus pseudotype entry inhibition, cell reporter; Potency, µM (titrated, usually from 37.9 µM), for the others: at the top dose activity change, negative = inhibition, hits mostly inhibitors; 1.2% of 300,000 active; AID 540256, 2011; calls by dose curve; tested in HEK293 cells; also: potency is read from the fitted curve at half-maximal effect; % is scaled to controls: 0 for no effect and ±100 for the full control effect; nearly all actives have a fitted effect of over 50% in size
AMA1 RON2 block = qHTS for Inhibitors of AMA1-RON; Towards Development of Antimalarial Drug Lead: Primary Screen; Plasmodium falciparum AMA1 (3D7) - RON2 peptide interaction; AlphaScreen AMA1-biotinylated RON2 peptide binding; Potency, µM (top dose mostly 58.2 µM), for inactives: top-dose activity change, negative = inhibition, usual class: inhibitors; 0.2% of 360,000 active; AID 720542, 2013; active = well fitted inhibition curve with a large enough effect; inconclusive = small, poorly fitted or top-dose-only effect; inactive = no such curve, though single readings can be large or run the other way;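 also: potency is read from the fitted curve at half-maximal effect; 0% = vehicle wells and -100% = peptide control; nearly all actives have a fitted effect of over 45% in size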
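AMA1 (3D7) with his tag at 25 nM final met compounds first, then biotinylated RON2 peptide at 25 nM; detection used donor plus acceptor beads, 10 µg/mL apiece, read by AlphaScreen after 30 min at room temperature.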
Cycloheximide cs = Cycloheximide Counterscreen for Small Molecule Inhibitors of Shiga Toxin. cell reporter, cycloheximide protein synthesis inhibition counterscreen. max response, %. 12% of 300,000 active; in the data active = max response mostly above about 13%, no sharp cut-off; inactive = mostly below about 14%; also: read at 38.3 µM for the half of the compounds with a filed dose; 0% is about no effect
Shiga inhibitor = A qHTS for Small Molecule Inhibitors of Shiga Toxin; Vero cells, Shiga toxin protein synthesis inhibition reporter; inhibition, % at 38.7 µM; 9.2% of 290,000 active; AID 2315, 2010; in the data active = inhibition mostly above about 28%, no sharp cut-off; inactive = mostly below about 43%; also: 0% is about no effect
Marburg entry inh = qHTS for inhibitors of binding or entry into cells for Marburg Virus; Marburg virus pseudotyped entry inhibition, cell reporter; Potency, µM (series often up to 37.8 µM), for the others: at the highest dose activity change, negative = inhibition, usual class: inhibitors; 1.8% of 300,000 active; AID 540276, 2011; calls by dose curve; tested in HEK293 cells; also: potency is read from the fitted curve at half-maximal effect; % is scaled to controls: 0 for no effect and ±100 for the full control effect
* = called active by the depositor; ? = inconclusive; · = not tested or not shown; + = active, no number; [ ] = another dose, or the depositor's remark.

SMILES	Lassa entry inh	AMA1 RON2 block	Cycloheximide cs	Shiga inhibitor	Marburg entry inh
Cc1cc(NC(=O)COC(=O)COc2ccc3c4c(c(=O)oc3c2)CCC4)no1	1%	-5%	-3	-6	3%[46.1 µM]
Cc1ccc(C)c(CSc2nnc3[nH]c(=O)cc(C)n23)c1	27%[46.1 µM]	·	·	·	·
O=C(c1ccc2c3n(nc2c1)-c1ccc(Cl)cc1CO3)N1CCCCC1	·	-2%	46*	70*	·
CCOC(=O)C1(CC2CCCCO2)CCN(C(=O)Nc2ccccc2CC)CC1 (stereo unspecified)	·	0%	1	4	·
CCN(CC)CCNc1ccc(CO)c2sc3ccccc3c(=O)c12	?	10%	-3	-15	11µM*
CCN(CC)C(=O)C1=C(C)N(CCC2=CCCCC2)C(=O)C(CC(=O)NCCCN(C)C)C1 (stereo unspecified)	·	8%	·	·	·
Oc1ccc(CNc2ccccc2)c2cccnc12	?	-74%	-2	2	?
Cc1cc(C)c(S(=O)(=O)/N=C2\C=C(Nc3ccc(C(=O)O)cc3)C(=O)c3ccccc32)c(C)c1	?	?	6	24	5.6µM*
O=S(=O)(Nc1ccc(-n2cnnn2)cc1)c1cccs1	·	0%	·	·	·
COc1ccc([C@H]2CC(=O)C[C@@H](CCn3cc(C)nn3)O2)cc1	·	5%	·	·	·
Cc1noc(C)c1NC(=O)N(C)C[C@H]1Oc2c(NS(=O)(=O)c3cn(C)cn3)cccc2C(=O)N([C@H](C)CO)C[C@@H]1C	·	20%	·	·	·
C/C(=N\Nc1nc2ccccc2c(=O)n1O)c1ccco1	-1%[46.1 µM]	12%	47*	62*	?
OCCCNC(=S)Nc1ccc(Br)cc1Cl	26%	-9%	21*	34*	-2%
Clc1ccccc1/C=C/c1nc(-c2ccccn2)no1	?	2%	-1	-16	?
COc1ccc(NS(=O)(=O)c2ccc3c(c2)N(C(C)=O)CC(C)S3)c(OC)c1 (stereo unspecified)	·	-6%	6	-4	·
N#C/C(=N\Nc1cccc(F)c1)C(=N)N1CCCCCC1	-10%[46.1 µM]	17%	26*	41*	?
CCOc1cc(/C=N/Nc2nc(-c3cccs3)c(NC(C)=O)s2)ccc1O	?	13%	20*	27	?
CSc1nc(N)n2nc(C(C)(C)C)cc2n1	0%	-1%	15*	26	0%
Clc1ccc(-c2cn3ccccc3n2)cc1	·	0%	37*	40*	·
Cc1ccc(CSC2=Nc3ccccc3C3=NC(CC(=O)NC4CCCCC4)C(=O)N23)cc1 (stereo unspecified)	-5%[46.1 µM]	·	·	·	·
O=C(Cc1cccc(F)c1)Nc1ccc2c(c1)CCC2	0%	12%	18*	76*	23%[46.1 µM]
CN(C)Cc1ccccc1Sc1cccc2ccccc12	15µM*	?	-7	-9	21µM*
Cc1ccccc1C(=O)NC1CCCCCCC1	·	0%	34*	39*	·
CCCC(C(=O)Nc1cc(S(=O)(=O)N2CCOCC2)ccc1OC)c1ccccc1 (stereo unspecified)	·	6%	1	4	·
CCOC(=O)C(=O)/C(C#N)=C/Nc1ccccc1	-1%	1%	-1	-11	19%
SMILES	Lassa entry inh	AMA1 RON2 block	Cycloheximide cs	Shiga inhibitor	Marburg entry inh
COc1cccc(NC(=O)C2C3CC4OC(=O)C2C4C3)c1 (stereo unspecified)	9%	2%	-3	-8	?
Cc1ccc(S(=O)(=O)/C(C#N)=C/c2ccccc2OCc2ccccc2)cc1	?	-8%[11.6 µM]	8	-6	?
Cc1cc(OCC(=O)N(C(C)C)C(C)C)ccc1Cl	-26%[46.1 µM]	-7%	-1	9	-1%[46.1 µM]
COCCNC(=O)/C(C#N)=C/c1cc(C)n(-c2ccc(C)cc2)c1C	?	-7%	49*	63*	?
S=C(NC1CCCC1)N1CCN(c2ccc(Cl)cc2)CC1	-3%[46.1 µM]	?	-3	30	?
COc1ccc(C)cc1NC(=O)C(OC(=O)CNC(=O)c1ccc(Br)cc1)c1ccccc1 (stereo unspecified)	2%	10%	12*	10	2%
O=C(Nc1ccc(Cl)cc1)c1ccc(-c2ccccn2)s1	12%	21%	42*	72*	?
CC(=O)Nc1ccc(S(=O)(=O)N2CCN=C2SCc2ccc(F)cc2)cc1	·	5%	-1	-13	·
CCOC(=O)C1(C)CCCN(C(=O)c2ccc3c(c2)CCO3)C1 (stereo unspecified)	·	-3%	·	·	·
CCOc1ccc(N(CC(=O)N2CCCCCC2)S(=O)(=O)c2ccc(C)cc2)cc1	3.5µM*	0%	4	42	-50%
CCOC(=O)c1ccc(NC(=S)NNC(=O)C2(C)CC2(Cl)Cl)cc1 (stereo unspecified)	7%	3%	15	+	17%
Cc1cc(C)c(OCCCNC2CCCC2)c(Br)c1	·	5%	1	-4	·
CC(On1c(-c2ccccc2)nc2ccc(Cl)cc21)C(=O)O (stereo unspecified)	?	-1%	28*	56*	19%[46.1 µM]
Cc1ccccc1NC(=O)c1sc2nc3n(c(=O)c2c1C)CCC3	10%[46.1 µM]	·	·	·	·
CCOC(=O)c1c(C)c(C(=O)NCCc2ccc(OC)cc2)c(C)n1CC	·	·	·	·	-26%[46.1 µM]
COc1ccc(-c2cc(NC=O)c3ncc(-c4ccc(OC)c(OC)c4)n3c2)cc1	·	15%	·	·	·
Cc1cccc(-n2c(O)c(C)c(=O)[nH]c2=S)c1	18%	0%	3	-5	5%
CN1C(=O)COC2CCC(C(=O)C3=C(C(=O)O)CCCC3)CC21 (stereo unspecified)	·	·	·	·	11%
Cc1ccc2cc(NC(=O)c3ccc(C(C)(C)C)cc3)ccc2n1	4%[46.1 µM]	-1%	-3	25	?
O=C(O)CC/C(=N\NC(=O)c1ccccc1)c1cccs1	·	43%	49*	109*	13%[46.1 µM]
Cc1cc(N2CCN(C(C(=O)NC3CCCC3)c3ccc(-c4ccccc4)cc3)CC2)c2ccccc2n1 (stereo unspecified)	·	-18%	·	·	·
COc1ccc(-c2cc(-c3ccc(OC)c(OC)c3)n[nH]2)c(O)c1	-18%	18%	71*	97*	5%
CCOc1ccc(NC(=O)c2nccnc2CO)cc1	-14%	2%	46*	93*	-2%
O=C(COc1ccc(Br)cc1)c1ccc2c(c1)CCCC2	-11%	73%	-3	-5	-4%
C=CCc1ccc(OCCCN2CCCC(C)C2)c(OC)c1 (stereo unspecified)	-20%	-11%	22*	20	?
CSc1ccc(NC(=O)NCCN2CCc3ccccc3C2)cc1	10%	-23%	16*	12	?
N/C(=N\OC(=O)c1csnn1)c1ccc(C(F)(F)F)cc1	?	15%	40*	72*	0%[14.2 µM]
CC(=O)c1ccc(NC(=O)Nc2nnc(N3CCCC(C)C3)s2)cc1 (stereo unspecified)	18%[46.1 µM]	·	·	·	-3%[46.1 µM]
COc1ccc(Cn2ccc3nc(C)c(C(=O)N4CCN(c5ccccc5OC)CC4)cc3c2=O)cc1	-28%[46.1 µM]	·	·	·	·
